Assay outcomes as filed in PubChem.
SENP8 block-1: blocks the human protease SENP8; purified SENP8, Z-RLRGG-aminoluciferin cleavage, luminescence; inhibition, % at 10 µM; actives 1.2% (n = 330,000); in the data active = inhibition above about 50%
Target sequence (Q96LD8 whole entry, looked up): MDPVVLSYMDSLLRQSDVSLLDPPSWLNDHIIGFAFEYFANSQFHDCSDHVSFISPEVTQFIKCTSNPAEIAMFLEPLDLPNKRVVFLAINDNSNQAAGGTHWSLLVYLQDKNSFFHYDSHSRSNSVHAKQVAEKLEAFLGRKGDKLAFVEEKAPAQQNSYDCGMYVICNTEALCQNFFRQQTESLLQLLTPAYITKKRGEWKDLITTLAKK
SENP7 inh: blocks the human protease SENP7; Q9BQF6; recombinant SENP7, Z-RLRGG-aminoluciferin luminescence, 40 min; inhibition, % at 5 µM; actives 1.5% (n = 330,000); AID 434973;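 active = inhibition above about 50% at the single test dose, limit read from the data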;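 note: plate controls were DMSO with enzyme for no effect and no enzyme buffer wells for full effect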
HSP90 refold inh: blocks HSP90-mediated luciferase refolding in reticulocyte lysate; Rabbit reticulocyte lysate, luciferase refolding luminescence, 3 h; inhibition, % at 5.6 µM; actives 0.91% (n = 290,000);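 active = inhibition above the screen-wide mean plus 3 SD, computed separately per campaign, cut at about 16% in these data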;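 note: 0% = DMSO wells and 100% = 60 µM geldanamycin wells; inhibitors lower the luminescence because luciferase stays unfolded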
LGR2 antag: blocks bursicon-induced cAMP signaling via Drosophila LGR2; actives 0.35% (n = 380,000); inhibition, % at 9.99 µM; AID 720647; HEK293 LGR2, CRE-luciferase, bursicon-stimulated, 4 h;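 active = drop in luminescence signal, shown as inhibition above about 50% in the replicate tests, limit read from the data, passing the limit was not always enough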;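 note: agonist challenge used bursicon conditioned medium at about half maximal strength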
SENP6 block: blocks the human protease SENP6; Q9GZR1; Recombinant SENP6 catalytic domain, aminoluciferin luminescence; inhibition, % at 10 µM; actives 1.8% (n = 330,000); AID 2599;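 active = inhibition above about 50% at the single tested dose, limit read from the data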;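 note: plate controls were DMSO wells with enzyme for no effect and DMSO wells lacking enzyme for full effect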
SENP8 block-2: inhibitors of human SENP8 protease; Q96LD8; recombinant SENP8, Nedd8 substrate fluorescence; inhibition, % at 20 µM; actives 0.64% (n = 360,000); AID 602440; in the data active = inhibition mostly above about 40%, no sharp cut-off; inactive = mostly below about 27%
SENP8 conf: human SENP8 inhibition, confirmed. AID 488912. shares compounds with SENP7 inh. actives 40% (n = 6,200). Recombinant SENP8, Z-RLRGG-aminoluciferin luminescence, 60 min. inhibition, % at 12.5 µM;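 active = mean inhibition across replicates above about 50%, limit read from the data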
SENP6 conf: confirmation of human SENP6 protease inhibitors | shares compounds with SENP7 inh | inhibition, % at 12.5 µM | actives 58% (n = 6,200) | AID 488915 | recombinant SENP6, Z-RLRGG-aminoluciferin luminescence
SENP7 conf: human SENP7 inhibition, confirmed; shares compounds with SENP7 inh; recombinant SENP7, Z-RLRGG-aminoluciferin luminescence, 40 min; inhibition, % at 12.5 µM; actives 69% (n = 6,200); AID 488917
Casp3 SENP sel: selectivity test for SENP inhibitors: human caspase-3 inhibition; shares compounds with SENP7 inh; purified caspase-3, Z-DEVD-aminoluciferin luminescence, 60 min; inhibition, % at 12.5 µM; actives 60% (n = 6,200);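 active = mean inhibition above about 50%, limit read from the data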;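 note: plate controls were enzyme with DMSO for no effect and wells without caspase-3 for full effect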
Target sequence (P42574 28-227 limits assumed): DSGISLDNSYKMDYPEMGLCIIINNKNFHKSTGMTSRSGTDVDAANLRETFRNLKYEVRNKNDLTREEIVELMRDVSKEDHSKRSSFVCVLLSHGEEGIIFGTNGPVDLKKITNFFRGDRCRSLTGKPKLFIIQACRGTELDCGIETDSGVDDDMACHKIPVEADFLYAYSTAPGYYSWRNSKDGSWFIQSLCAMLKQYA
Luc interf: counter-screen for SENP inhibitors: luminescence interference; shares compounds with SENP7 inh; Pre-incubated SENP8/Z-RLRGG-aminoluciferin, luciferase luminescence interference; inhibition, % at 12.5 µM; actives 39% (n = 6,200);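 active = mean inhibition above about 50% when retested at one dose, limit read from the data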;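 note: plate controls were DMSO wells with completed reaction for no effect and substrate without enzyme for full effect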
* = called active by the depositor; · = no result shown. This is a sample that favours compounds with a hit; in the whole collection about 2.3% have one here.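 Rule for the calls, unless noted: active = mean inhibition above about 50% in the one-dose retest (limit read from the data); inactive = the rest.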

SMILES | SENP8 block-1 | SENP7 inh | HSP90 refold inh | LGR2 antag | SENP6 block | SENP8 block-2 | SENP8 conf | SENP6 conf | SENP7 conf | Casp3 SENP sel | Luc interf
COc1ccc(-c2cc(=O)c3cc(O)ccc3o2)cc1 | 53* | 78* | 2 | -24 | 69* | 3 | -21 | 47 | 87* | 73* | 47
COc1ccc(NC(=O)N[C@H]2CC[C@H](CCNC(=O)CCN3CCCCC3)O[C@@H]2CO)cc1 | · | · | · | 13 | · | · | · | · | · | · | ·
Oc1ccc(/C=C/c2ccc3cccc(O)c3n2)cc1Br | 92* | 88* | -10 | -24 | 97* | -107 | 98* | 98* | 102* | 84* | 94*
OC1(c2ccc(Cl)cc2)CCN(Cc2nc(-c3cnccn3)no2)CC1 | 5 | -1 | -1 | -19 | -5 | -1 | · | · | · | · | ·
FC(F)(F)c1cc(Cl)c2nc(-c3ccccc3)cn2c1 | 76* | 87* | 5 | 19 | 83* | -223 | 46 | 81* | 94* | 69* | 47
O=C(Nc1ccc(C2SCCS2)cc1)c1ccccc1 | 53* | 92* | -4 | -15 | 50 | -9 | 2 | 2 | 28 | 23 | 7
OCCC1CN(Cc2ccc(Oc3ncccn3)cc2)CCN1Cc1ccc(F)c(F)c1 (stereo not drawn) | -3 | -2 | 0 | 26 | -13 | 14 | · | · | · | · | ·
Cc1ccccc1C(=O)Nc1ccc(Cl)cn1 | 19 | 51* | -4 | · | 56* | 21 | 39 | 44 | 73* | 74* | 37
COc1ccc(C(=O)/C=C(\C)Nc2ccc(NC(C)=O)cc2)cc1 | 4 | 11 | 0 | -8 | 11 | 21 | · | · | · | · | ·
COc1cccc(NC(=O)c2cccc(C(=O)Nc3cccc(OC)c3)c2)c1 | 4 | 5 | -1 | 6 | 16 | 5 | · | · | · | · | ·
O=C(Nc1ccc(-c2nnc(-c3ccccc3)o2)cc1)C(F)(F)F | 66* | 91* | -1 | · | 76* | -196 | -7 | -3 | -5 | -4 | -16
COc1ccc(CCNC(=O)COc2ccc3c(C)cc(=O)oc3c2)cc1 | -9 | -12 | · | -11 | 18 | -98 | · | · | · | · | ·
N#Cc1c(/N=C/c2cccnc2)sc2c1CCCC2 | 35 | -10 | -1 | -10 | 55* | 32 | 57* | 56* | 67* | 28 | 56*
CCC(=O)Oc1ccc(C(=O)Nc2ccc3c(c2)OCO3)cc1 | 34 | 73* | 3 | -20 | 64* | -7 | 37 | 56* | 62* | 71* | 17
CCOCC(=O)Nc1nc2ccc(OCC)cc2s1 | 37 | 63* | 0 | · | 71* | 8 | 56* | 51* | 81* | 79* | 62*
COc1ccc(N(CC(=O)NCc2ccncc2)S(=O)(=O)c2ccc(C)c([N+](=O)[O-])c2)cc1 | 0 | 1 | -7 | 13 | 85* | 22 | -2 | 0 | -2 | -1 | 0
CCOCc1nnc(NC(=O)c2ccco2)s1 | 1 | 3 | 6 | · | -9 | 4 | · | · | · | · | ·
COc1ccc(-c2csc(-n3cccn3)n2)cc1 | 72* | 80* | -3 | -95 | 81* | 9 | 10 | 79* | 96* | 65* | 69*
CC(C)NC(=O)Nc1ccc2c(c1)C(=O)N([C@@H](C)CO)C[C@@H](C)[C@@H](CN(C)C(=O)c1ccccc1)OCCCC[C@H](C)O2 | · | · | · | 9 | · | · | · | · | · | · | ·
COCCN1Cc2c(sc(C)c2C)N(C(=O)c2ccccc2)C1 | 29 | 5 | -4 | · | 51* | -246 | 4 | 1 | 32 | 30 | 49
Cc1ccc(S(=O)(=O)N(C)c2ccc(C(=O)NCCc3ccccc3)cc2)cc1 | 2 | 2 | 3 | -11 | 1 | 11 | · | · | · | · | ·
